# Shown are actives, neighbours in structure and some others; about 2.4% of the full set was active somewhere.
# Pol beta inh: blocks human DNA polymerase beta activity; Potency, µM (doses to about 114 µM), without a hit: at the highest dose activity change, negative = inhibition, usual class: inhibitors; actives 1.3% (n = 340,000); Pol beta primer extension/strand displacement, fluorescence kinetic; P06746; also: % is scaled to controls: 0 for no effect and ±100 for the full control effect
#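 Values derive from four-parameter Hill fits of normalized kinetic data: reads at 0 and 10 min following addition of 50 nM substrate to 10 nM Pol beta preincubated 15 min with compound.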
# POLK inh: inhibitors of human DNA polymerase kappa; Q9UBT6; purified Pol kappa, fluorescent DNA synthesis assay, 10 min; Potency, µM (titrated, usually from 107 µM), without a hit: top-dose activity, negative = inhibition, usual class: inhibitors; actives 0.53% (n = 400,000); AID 588579; also: % is scaled to controls: 0 for no effect and ±100 for the full control effect
# Target sequence (Q9UBT6 whole entry, looked up): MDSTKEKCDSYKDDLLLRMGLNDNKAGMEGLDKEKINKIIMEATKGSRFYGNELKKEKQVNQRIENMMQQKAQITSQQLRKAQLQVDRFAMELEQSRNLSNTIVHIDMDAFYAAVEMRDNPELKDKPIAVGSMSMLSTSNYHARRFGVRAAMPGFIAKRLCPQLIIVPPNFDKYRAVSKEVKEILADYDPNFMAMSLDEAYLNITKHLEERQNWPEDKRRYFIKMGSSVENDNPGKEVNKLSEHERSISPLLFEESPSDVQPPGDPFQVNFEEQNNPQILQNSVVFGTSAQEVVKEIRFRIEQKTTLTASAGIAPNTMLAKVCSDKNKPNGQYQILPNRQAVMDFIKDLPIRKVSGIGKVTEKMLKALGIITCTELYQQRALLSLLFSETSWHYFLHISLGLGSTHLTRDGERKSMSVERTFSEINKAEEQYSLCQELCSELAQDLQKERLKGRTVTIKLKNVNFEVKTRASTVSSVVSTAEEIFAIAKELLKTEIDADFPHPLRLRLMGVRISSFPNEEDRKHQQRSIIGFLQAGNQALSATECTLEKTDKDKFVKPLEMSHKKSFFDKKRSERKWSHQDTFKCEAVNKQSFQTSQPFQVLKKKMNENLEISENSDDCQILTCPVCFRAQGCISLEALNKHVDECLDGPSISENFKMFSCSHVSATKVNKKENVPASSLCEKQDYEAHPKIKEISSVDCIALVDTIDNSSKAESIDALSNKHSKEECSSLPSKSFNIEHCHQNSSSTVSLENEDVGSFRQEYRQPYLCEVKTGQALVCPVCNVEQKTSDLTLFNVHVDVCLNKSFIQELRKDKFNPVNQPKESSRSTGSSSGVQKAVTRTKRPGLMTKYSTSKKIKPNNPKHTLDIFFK
#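 Kinetic fluorescence readout at 0 and 10 min followed reaction start with substrate at 50 nM final. Beforehand, enzyme (10 nM Pol kappa) stood 15 min with compound at room temperature; buffer-only wells were negative controls.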
# WRN inhibitor: blocks human WRN helicase; Q14191; WRN helicase unwinding, fluorescent forked duplex, kinetic; Potency, µM (highest dose often 114 µM), for inactives: at the highest dose activity change, negative = inhibition, most hits filed as inhibitors; actives 0.46% (n = 360,000); also: % is scaled to controls: 0 for no effect and ±100 for the full control effect; nearly all actives have a fitted effect of over 55% in size
#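 Enzyme (20 nM final) and test compound sit together 15 min at room temperature before substrate addition. Substrate is a single-forked duplex oligonucleotide (100 nM) labelled with fluorophore and quencher, with 2 mM ATP; helicase unwinding raises red fluorescence, read kinetically.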
# POLI inh: DNA polymerase iota (human) inhibition; Q9UNA4; Pol iota fluorescent replication assay, 10 min; Potency, µM (doses to about 115 µM), without a hit: at the highest dose activity, negative = inhibition, actives largely listed as inhibitors; actives 1% (n = 390,000); AID 588590
#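 Fluorescent replication assay read twice, at 0 min and 10 min after adding 50 nM (final) substrate. Enzyme (10 nM) and compounds were first incubated 15 min at room temperature; enzyme-free buffer wells were negative controls.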
# FEN1 inh: inhibitors of human flap endonuclease 1 | P39748 | Recombinant FEN1 flap cleavage, fluorescence, 15 min | actives 0.35% (n = 390,000) | Potency, µM (series often up to 114 µM), for the others: at the top dose activity change, negative = inhibition, hits mostly inhibitors; also: % is scaled to controls: 0 for no effect and ±100 for the full control effect; nearly all actives have a fitted effect of over 65% in size
#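 FEN1 at 10 nM, compound pretreatment for 15 min (room temperature), 50 nM final substrate to initiate; endpoint reads at 0 and 15 min; DMSO-only plates used as vehicle background.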
# Pol eta inh: blocks human DNA polymerase eta activity. AID 588591. Potency, µM (doses to about 114 µM), inactives show at the highest dose activity change, negative = inhibition, hits mostly inhibitors. recombinant Pol eta, fluorescent DNA replication assay. Q9Y253. actives 1.2% (n = 390,000); also: % is scaled to controls: 0 for no effect and ±100 for the full control effect
#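 Pol eta (10 nM) was preincubated with compounds for 15 min at room temperature, after which fluorescent replication substrate (50 nM final) was added to start the reaction. Fluorescence was read kinetically at 0 and 10 min.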
# Numbers without * were called inactive; u = inconclusive; x = not tested or not shown; [ ] = remark or other dose. Calls follow the shape of the dose curve; as a rule, active = well fitted curve in the direction sought with a large enough effect; inconclusive = small, poorly fitted or top-dose-only effect, or another doubt; inactive = no such curve, though single readings can be large; an effect the other way counts as inactive or inconclusive. Potency is read from the fitted curve at half-maximal effect.
SMILES,Pol beta inh,POLK inh,WRN inhibitor,POLI inh,FEN1 inh,Pol eta inh
C#CCSc1nsc(SCC#C)c1C#N,45µM*,u,50µM*,20µM*,u,18µM*
COc1ccc(C(=O)COC(=O)c2cc(C)no2)c(OC)c1,x,-41%,-16%,50µM*,-9%,u
O[C@@H]1COC2[C@@H](O)CO[C@@H]21 (some centres not stated),x,-14%[12 µM],x,x,x,x
O=C(Nc1ccc(-c2nc3ccccc3[nH]2)cc1)c1ccccc1NS(=O)(=O)c1ccc(F)cc1,-24%,-40%,-32%[57.1 µM],u,u,28µM*
CCCCCc1c2c(cc(O)c1C(=O)O)OC(=O)c1cc(C(=O)CCCC)c(OC)cc1O2,x,-7%,u,u,u,79µM*
CC(C)Oc1ccc(CNC(=O)Cc2ccc(NC(=O)N3CCSc4ncccc43)cc2)cc1,-27%,-10%,x,9%,12%,-9%
O=C(COc1ccc(F)cc1)Nc1cccc(OCc2cc(=O)n3ccccc3n2)c1,u,-2%[60.1 µM],x,18%,4%,-16%
CCCNc1c(F)c(F)c2c(C)c3ccccc3nc2c1F,-12%,79µM*,u,7.9µM*,-15%,-8%
CNc1nc(-c2ccccc2)[n+](-c2ccc(C)cc2)s1,25%[57.1 µM],-5%,50µM*,115%,3%,-22%
COc1ccc(-c2ccc(NS(=O)(=O)c3cc(C)c(C)cc3C)cc2)nn1,-2%,-9%[60.1 µM],x,-11%,-18%,1%
N#CC(Cc1ccc(O)c(O)c1)C(=O)N1CCc2ccccc21 (configuration not stated),u,x,x,u,x,7.9µM*
Cc1cccc(-n2c3nc(=O)n(C)c(=O)c-3cc3ccc(Cl)cc32)c1C,-10%,-22%,x,-12%,-8%,-5%
C#CCOCCOCCOCCNc1nc(N2CCN(C(=O)Cn3cc(CCCCN)nn3)CC2)nc(N2CCN(C(=O)Cn3cc(CCCCN)nn3)CC2)n1,40µM*,u,-6%[57.1 µM],u,-8%,2%
CCOC(=O)NC(=O)CSc1nc2ccccc2[nH]1,50µM*,5%,10%,27%,-3%,-9%
CC1Cc2cc(S(=O)(=O)CCC(=O)Nc3ccc(Cl)cc3F)ccc2N1C(=O)C1CC1 (configuration not stated),1%,-14%,x,25%,-1%,-13%
Cc1ccc(S(=O)(=O)NCCC(=O)NC2CCCCC2C)cc1 (configuration not stated),x,-3%,-9%,-17%,1%,-4%
CC1CCCc2sc3nc(SCC(=O)c4ccc(Br)cc4)nc(N)c3c21 (configuration not stated),20%,2%,x,14%,-20%,-12%
OCCN1CCN(c2cc(-c3ccccc3)c3ccccc3n2)CC1,-6%,-12%,79µM*,-7%,-3%,-18%
Cc1cc(C(=O)Nc2cccc([N+](=O)[O-])c2C)cs1,7%,-1%,-4%,-11%,21%,4%
O=C(Cc1cccs1)NC1CC(=O)N(c2cccc(F)c2)C1 (configuration not stated),20%,-3%[60.1 µM],x,39%,1%,-6%
O=C(CCCCn1c(=O)c2ccccc2n(CC(=O)Nc2ccc(F)cc2F)c1=O)NCc1ccccc1Cl,2%,1%,x,0%,25%,4%
Cc1cc(C)c(S(=O)(=O)N(CC(=O)NCc2cccnc2)C2CCCCC2)c(C)c1,-27%,-9%,4%,89µM*,1%,-6%
CCCC(=NCCc1c(C)[nH]c2ccccc12)C1=C(O)CC(c2ccccc2)CC1=O (configuration not stated),2%,-7%,0%,89µM*,-4%,-25%
Cc1ccccc1CSCC(=O)NC(=O)NCc1ccco1,11µM*,u,u,32µM*,-22%,u
COC(=O)CSc1nc2c(c(-c3ccco3)c1C#N)CCCC2,22µM*,-11%,-29%,u,3%,u
SMILES,Pol beta inh,POLK inh,WRN inhibitor,POLI inh,FEN1 inh,Pol eta inh
COc1ccccc1-c1cc(C(=O)Nc2sc3c(c2C#N)CCC(C)C3)c2ccccc2n1 (configuration not stated),-14%,-10%,4%,5%,-4%,-8%
CCOc1ccc(C2CC(=O)NC(NC(=O)c3ccc(C)cc3)=N2)cc1 (configuration not stated),3%,-6%,x,21%,-5%,-13%
O=C(CCN1C(=O)/C(=C/c2ccc(Cl)cc2)SC1=S)Nc1ccc(C(=O)O)cc1,37%,-13%,-5%,137%,-3%,-1%
Cc1c(C(=O)O)cccc1-n1c(C)cc(/C=N/Nc2ccc([N+](=O)[O-])cn2)c1C,25µM*,79µM*,-1%[11.6 µM],50µM*,-15%,u
Cc1ccccc1NC(=O)CSc1nnc(-c2ccco2)n1N,x,4%,-12%,43%,-1%,-13%
O=C(Nc1ccc(S(=O)(=O)Nc2nccs2)cc1)c1ccc(N2C(=O)c3ccccc3C2=O)cc1,22µM*,u,-11%,71µM*,-6%,u
CCOc1ccccc1/C=N/NC(=O)c1c(C)nc2ccc(Br)cn12,18%,1%,1%,-8%,-3%,-4%
CCN(CC)c1ccc(/C=C/c2ccc3ccc(OC)cc3[n+]2CC)cc1,-24%,-2%,56µM*,u,35µM*,-22%
COCCN(Cc1cc2cc(C)cc(C)c2nc1Cl)C(=O)Nc1ccccc1,u,-9%,-9%,35%,-19%,-14%
Cc1cccc(-c2ccc(C=Nc3c(C)n(C)n(-c4ccccc4)c3=O)o2)c1,-8%,-7%,-4%,-8%,8%,-25%
O=C(O)Cn1cnc2scc(-c3ccccc3)c2c1=O,-25%,7%,6%,29%,8%,-13%
Cn1c(=O)c2cc(NC(=O)OCCF)ccc2n1Cc1cccc(C(F)(F)F)c1,x,x,0%,x,x,x
COc1ccc(NC(=O)c2ccc3c(c2)N(Cc2cccc(Cl)c2)C(=O)c2ccccc2S3(=O)=O)cc1Cl,2%,3%,x,33%,2%,-19%
C#CCOCCOCCOCCNc1nc(N2CCN(C(=O)CCCCCCCCCCNC(=O)Cn3cc(C[C@@H](C)O)nn3)CC2)nc(N2CCN(C(=O)CCCCCCCCCCNC(=O)[C@H](CCCCN)n3cc(CCCC(=O)O)nn3)CC2)n1,x,-1%,1%,-23%,1%,5%
COc1cc(/C=C2\SC(=O)N(c3ccc(O)cc3)C2=O)cc(OC)c1OC,-20%,3%,-4%,4%,11%,-3%
Cc1c(C(=O)O)oc2c1-c1nn(Cc3ccc(Cl)cc3)cc1CC2,25µM*,-34%,x,u,-11%,x
